Data on 14 compounds can be found in PubChem BioAssay.

A short description of assay [1]: small molecules captured by biotinylated probe aFSTL3 – biochemical, small-molecule microarray, fluorescence 635/667, stem cell growth factor project, primary screen (AID 1064).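 Note: measures binding of the biotinylated anti-FSTL3 antibody to printed compounds.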 The note with it: higher = more signal.
Assay [2] in a line: binders from COS7 lysate, DM2A8 probe, primary screen, torsin A project, cell lysate, small-molecule microarray, fluorescence 635/667 (AID 1065). Particulars: higher = more signal, COS7 lysate expressing mutant human TOR1A.
Assay [3] in a line: small molecules captured by biotinylated probe aFGF2 – biochemical, small-molecule microarray, fluorescence 635/667, stem cell growth factor project, primary screen (AID 1067).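 Note: measures binding of biotinylated aFGF2 protein to printed compounds on slides; z-score merges feature fluorescence and signal-to-noise across triplicate slides.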 Particulars: higher = more signal.
The nature of assay [4]: small molecules captured by biotinylated probe aFGF10 – biochemical, small-molecule microarray, fluorescence 635/667, stem cell growth factor project, primary screen (AID 1071).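 Note: score merges 667 nm spot intensity and signal to noise from triplicate slides.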 Particulars: higher = more signal.
The target in assay [5] is Neurogenic locus notch homolog protein 2 (Homo sapiens) (UniProt Q04721). Description: small molecules binding Notch2 protein – biochemical, small-molecule microarray, 635 nm fluorescence, stem cell growth factors, primary screen (AID 1073). Particulars: higher = more signal.
The target in assay [6] is Pro-neuregulin-1, membrane-bound isoform (Homo sapiens) (UniProt Q02297). Description: small molecules binding neuregulin-1 protein – biochemical, small-molecule microarray, fluorescence 635/667, psychiatric disease protein project, primary screen (AID 1075).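 Note: score combines 667 nm spot fluorescence with signal to noise.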 The note with it: NRG1 binding, 635 nm fluorescence, higher = more signal.
The test system of assay [7] is Neuregulin-1 EGF-like domain. Description: small molecules binding NRG1 EGF domain – biochemical, small-molecule microarray, 635 nm fluorescence, primary screen (AID 1081).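 Note: binding of the protein to compounds printed on small-molecule microarray slides.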 Particulars: higher = more signal.
Assay [8] is described as follows: FRG1 expression reporter modulators in myotubes – cell-based, C2C12 myotubes, firefly/Renilla luciferase, luminescence, FRG1 inhibition for FSHD, primary screen (AID 1084). The note with it: FRG1 promoter luciferase, higher = more signal, called active from +8 up or from −8 down.
The nature of assay [9]: small molecules captured by biotinylated probe aFST – biochemical, small-molecule microarray, fluorescence 635/667, stem cell growth factor project, primary screen (AID 1086).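 Note: score merges 667 nm fluorescence with signal-to-noise of each printed compound spot.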 The note with it: higher = more signal.
The nature of assay [10]: binders of probe aHhip on microarray, primary screen, stem cell growth factor project, biochemical, small-molecule microarray, fluorescence 635/667 (AID 1087).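 Note: score merges spot fluorescence at 667nm with spot signal to noise ratio.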 The note with it: higher = more signal.

The source made the active and inactive calls.

Chain of Pro-neuregulin-1, membrane-bound isoform (Homo sapiens) (Q02297 whole entry, looked up, the tested form may be a part, canonical isoform): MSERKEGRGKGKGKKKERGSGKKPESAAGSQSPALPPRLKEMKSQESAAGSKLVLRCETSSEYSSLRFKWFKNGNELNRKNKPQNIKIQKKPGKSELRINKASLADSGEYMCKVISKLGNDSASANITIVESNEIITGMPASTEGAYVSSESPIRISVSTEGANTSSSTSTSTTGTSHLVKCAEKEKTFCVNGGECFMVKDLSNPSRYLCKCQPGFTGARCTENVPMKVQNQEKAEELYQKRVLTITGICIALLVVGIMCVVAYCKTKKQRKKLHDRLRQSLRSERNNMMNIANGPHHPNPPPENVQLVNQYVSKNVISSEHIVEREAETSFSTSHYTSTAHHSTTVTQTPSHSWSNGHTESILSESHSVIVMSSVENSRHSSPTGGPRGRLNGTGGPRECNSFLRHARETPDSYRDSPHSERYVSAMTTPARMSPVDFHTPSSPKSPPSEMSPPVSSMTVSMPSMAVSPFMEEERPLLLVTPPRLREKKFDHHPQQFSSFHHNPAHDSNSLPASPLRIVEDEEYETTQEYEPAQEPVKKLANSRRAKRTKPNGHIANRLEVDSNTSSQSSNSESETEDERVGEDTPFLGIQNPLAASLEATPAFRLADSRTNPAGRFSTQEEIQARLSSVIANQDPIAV
Chain of Neurogenic locus notch homolog protein 2 (Homo sapiens) (Q04721 whole entry, looked up, canonical isoform): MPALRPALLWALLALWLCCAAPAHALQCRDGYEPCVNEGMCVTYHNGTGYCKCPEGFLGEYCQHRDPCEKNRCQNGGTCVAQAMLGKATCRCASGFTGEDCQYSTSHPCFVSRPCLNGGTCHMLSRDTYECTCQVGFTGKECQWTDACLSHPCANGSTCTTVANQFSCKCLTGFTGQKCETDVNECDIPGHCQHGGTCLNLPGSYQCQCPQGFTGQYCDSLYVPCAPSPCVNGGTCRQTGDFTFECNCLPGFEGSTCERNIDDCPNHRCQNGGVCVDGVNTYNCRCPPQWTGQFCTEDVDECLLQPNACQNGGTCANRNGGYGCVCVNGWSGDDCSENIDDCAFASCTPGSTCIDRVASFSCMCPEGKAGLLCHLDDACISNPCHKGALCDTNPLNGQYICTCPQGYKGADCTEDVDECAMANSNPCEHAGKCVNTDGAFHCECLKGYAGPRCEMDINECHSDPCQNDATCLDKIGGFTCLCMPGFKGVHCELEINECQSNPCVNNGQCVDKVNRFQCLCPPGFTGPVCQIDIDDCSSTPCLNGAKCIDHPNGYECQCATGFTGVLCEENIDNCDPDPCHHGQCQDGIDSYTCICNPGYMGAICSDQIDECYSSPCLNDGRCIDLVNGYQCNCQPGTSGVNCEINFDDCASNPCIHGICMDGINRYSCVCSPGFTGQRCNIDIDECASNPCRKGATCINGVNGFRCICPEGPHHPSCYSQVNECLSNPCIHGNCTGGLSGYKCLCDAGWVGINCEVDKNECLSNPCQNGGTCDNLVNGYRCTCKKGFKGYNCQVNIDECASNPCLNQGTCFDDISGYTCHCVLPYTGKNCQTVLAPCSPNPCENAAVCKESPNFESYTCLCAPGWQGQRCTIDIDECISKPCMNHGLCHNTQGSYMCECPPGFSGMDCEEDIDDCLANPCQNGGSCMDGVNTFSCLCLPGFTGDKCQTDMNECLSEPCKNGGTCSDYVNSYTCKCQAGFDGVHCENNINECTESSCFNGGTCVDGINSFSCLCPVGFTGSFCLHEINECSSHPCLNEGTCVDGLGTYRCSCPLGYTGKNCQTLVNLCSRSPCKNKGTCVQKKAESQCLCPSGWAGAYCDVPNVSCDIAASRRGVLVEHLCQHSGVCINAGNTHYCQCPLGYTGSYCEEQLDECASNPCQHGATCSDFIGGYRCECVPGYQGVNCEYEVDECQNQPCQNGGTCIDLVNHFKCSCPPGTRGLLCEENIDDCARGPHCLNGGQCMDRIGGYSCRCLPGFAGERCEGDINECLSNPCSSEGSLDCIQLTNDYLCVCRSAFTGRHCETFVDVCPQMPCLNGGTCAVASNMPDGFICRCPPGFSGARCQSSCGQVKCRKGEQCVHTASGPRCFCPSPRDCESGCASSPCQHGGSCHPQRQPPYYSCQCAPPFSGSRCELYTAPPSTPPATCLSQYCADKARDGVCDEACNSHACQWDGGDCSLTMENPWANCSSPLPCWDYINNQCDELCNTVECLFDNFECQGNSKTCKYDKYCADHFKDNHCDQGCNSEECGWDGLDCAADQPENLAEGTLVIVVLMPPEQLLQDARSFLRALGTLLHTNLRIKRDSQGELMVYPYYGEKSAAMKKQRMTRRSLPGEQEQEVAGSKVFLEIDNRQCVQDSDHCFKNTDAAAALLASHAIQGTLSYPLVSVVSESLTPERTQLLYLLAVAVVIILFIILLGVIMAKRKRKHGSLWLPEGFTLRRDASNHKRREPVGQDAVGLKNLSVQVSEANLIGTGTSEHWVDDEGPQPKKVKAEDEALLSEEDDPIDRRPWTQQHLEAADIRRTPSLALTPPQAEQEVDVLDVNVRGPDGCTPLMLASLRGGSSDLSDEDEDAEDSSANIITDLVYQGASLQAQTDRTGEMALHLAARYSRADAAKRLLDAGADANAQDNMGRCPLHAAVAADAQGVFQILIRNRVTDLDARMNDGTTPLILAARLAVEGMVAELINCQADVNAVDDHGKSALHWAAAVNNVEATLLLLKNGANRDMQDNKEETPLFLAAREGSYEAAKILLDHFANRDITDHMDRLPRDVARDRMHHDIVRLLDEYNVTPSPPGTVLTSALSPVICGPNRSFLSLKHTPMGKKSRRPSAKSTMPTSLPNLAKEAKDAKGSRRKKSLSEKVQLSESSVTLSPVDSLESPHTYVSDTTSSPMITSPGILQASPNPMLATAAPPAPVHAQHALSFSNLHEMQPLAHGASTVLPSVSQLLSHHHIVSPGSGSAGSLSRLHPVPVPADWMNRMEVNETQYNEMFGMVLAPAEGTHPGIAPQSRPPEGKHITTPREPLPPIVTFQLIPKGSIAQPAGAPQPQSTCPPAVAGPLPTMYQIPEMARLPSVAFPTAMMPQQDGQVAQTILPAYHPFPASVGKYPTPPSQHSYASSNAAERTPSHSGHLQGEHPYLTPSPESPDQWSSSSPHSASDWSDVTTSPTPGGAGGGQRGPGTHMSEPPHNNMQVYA

In the case of `CO[C@H]1O[C@H](CO)[C@@H](OC(=O)Nc2ccc3c(c2)OCO3)[C@H](OC(=O)Nc2ccccc2)[C@@H]1OC(=O)Nc1ccccc1`, the composite z-score in [1] is -0.214; in assay [2], 0.215; in [3] it was 0.0654; in assay [4] it was 0.949; in [5] it was -0.0622; in assay [6], 1.27. Also, the results for the composite z-score in assay [7], in [9] and in assay [10] were 1.29, 0.188 and -0.0994, respectively. For the same compound, the z-score in assay [8] was -1.6 (inactive).
With `CCN1C(C)=C(C(=O)OC)[C@@H](c2ccccc2)N2C(=O)[C@@]3(C(=O)OC)O[C@@]12[C@@H]1C(=O)N(C)C(=O)[C@@H]13`, the composite z-score in assay [1] was -0.217; in [2], 0.139; in assay [3] it was -0.0125; in [4], 0.735; in [5], 0.949; in [6] it was 0.825. For the same compound, the composite z-score in assay [7] was 1.18; in assay [9] it was 0.264; in assay [10], -0.0994. In addition, the z-score in [8] is -1.36 (inactive).
In the case of `O=C1C[C@@](C(=O)NCCN2CCOCC2)(c2ccc([N+](=O)[O-])cc2)[C@@H](c2ccc(CO)cc2)N1C1CCCCC1`, the composite z-score in assay [1] is 0.224; in [2] it was 0.657; in assay [3] it was 0.11; in assay [4], 0.26; in [5], 0.576; in assay [6] it was 0.548. For the same compound, the results for the composite z-score in [7], in assay [9] and in [10] were 1.25, 0.133 and 0.0053, respectively. The z-score in [8] was 0.292 (inactive).
With `COC(=O)[C@@]1(Cc2ccc(OC)cc2)[C@H]2c3cc(C(=O)N(C)C)n(CCc4ccc(OC)c(Br)c4)c3C[C@H]2CN1C(=O)c1ccccc1`, the composite z-score was determined as 1.53 in assay [1]; 0.323 in [2]; 0.544 in assay [3]; 1.03 in assay [4]; 1.66 in [5]; 1.77 in [6]. Also, the composite z-score in assay [7] is 1.34; in [9], 1.95; in assay [10], -0.0489. Also, in assay [8], the z-score is -0.151 (inactive).
For the compound `NC(=O)NCC#Cc1ccc2c(c1)[C@]1(C(=O)N2)[C@H](c2ccccc2OCCO)N2[C@H](c3ccccc3)[C@H](c3ccccc3)OC(=O)[C@H]2[C@@H]1C(=O)N1CCN(c2ncccn2)CC1`, the composite z-score was 0.533 in [1]; 0.195 in assay [2]; -0.0145 in assay [3]; 0.499 in assay [4]; 0.583 in [5]; 1.19 in [6]. Also, the composite z-score is 1.07 in [7], 0.315 in [9] and -0.0994 in assay [10]. Besides, the z-score in assay [8] was -0.112 (inactive).
With `[N-]=[N+]=Nc1ccccc1C[C@@]1(C(=O)N2CCOCC2)N=C(c2ccc(OCCCO)cc2)O[C@@H]1c1ccccc1N=[N+]=[N-]`, the composite z-score in [1] worked out at 1.14; in assay [2], 0.782; in assay [3], 0.195; in [4], 0.707; in [5] it was 1.45; in assay [6], 0.889. The composite z-score in assay [7] amounted to 1.12; in [9] it was 1.18; in assay [10], 0.0511. Moreover, in assay [8], the z-score is -1.36 (inactive).
Consider `COc1ccc([Si](C)(C)[C@@H]2[C@@H](CCO)O[C@]3(C(=O)N(Cc4ccccc4)c4ccccc43)[C@H]2C)cc1`, for which the composite z-score is -0.377 in [1]; 0.274 in assay [2]; -0.0692 in assay [3]; 0.351 in assay [4]; 0.216 in assay [5]; -0.01 in [6]. For the same compound, the composite z-score in [7] was 0.501; in assay [9] it was -0.0439; in [10], -0.0994. In addition, the z-score in assay [8] was 0.377 (inactive).
In the case of `[N-]=[N+]=NCc1ccccc1C[C@]1(C(N)=O)N=C(c2ccc(OCCCO)cc2)O[C@H]1c1ccccc1CN=[N+]=[N-]`, the composite z-score in [1] was determined as 1.15; in assay [2] it was 1.14; in assay [3], 0.128; in assay [4], 0.616; in assay [5], 1.09; in assay [6] it was 1.74. For the same compound, the values for the composite z-score in [7], in assay [9] and in assay [10] were 1, 0.823 and -0.3, respectively. The z-score in assay [8] is -1.55 (inactive).
Turning to `CC(=O)NCCCC[C@@H]1NC(=O)[C@H]2C[C@@H](C(=O)NCCCCCCN(C)C)[C@@H](c3cccc(OCCO)c3)N2C1=O`, the composite z-score in assay [1] worked out at 0.0256; in assay [2], 2.05; in assay [3], 0.0996; in assay [4], 1.24; in assay [5], 1.54; in assay [6], 0.681. Moreover, the values for the composite z-score in assay [7], in assay [9] and in [10] were 1.35, 0.861 and 0.0053, respectively. Besides, in assay [8], the z-score was 2.92 (inactive).
As for `CCOC(=O)C[C@H]1[C@H](OC(=O)Cc2ccc3c(c2)OCO3)[C@@H](NC(=O)CC(C)C)c2cc(OCCCO)ccc2N1C(=O)c1ccccc1`, the composite z-score in [1] was -0.0798; in assay [2], 0.128; in assay [3], 0.0021; in assay [4], 0.782; in assay [5], 0.797; in assay [6], -0.0284. The composite z-score in assay [7] is 0.855; in assay [9] it was 0.0004; in assay [10] it was -0.0994. Besides, in assay [8], the z-score is -1.2 (inactive).
As for `CCCCCCc1nc(-c2cc(C)c(OC)c(C)c2)cc2c1[Si](C(C)C)(C(C)C)O[C@H]2c1ccccc1`, the composite z-score in assay [1] is -0.315; in assay [2], -0.397; in [3], -0.14; in assay [4], -0.324; in assay [5], -0.209; in [6] it was -0.626. The results for the composite z-score in assay [7], in assay [9] and in assay [10] were -1.04, 0.0223 and 0.0505, respectively. The z-score in [8] was 0.119 (inactive).
As for `O=C1c2ccccc2[C@](Cc2ccccc2I)(C(=O)O)[C@H](c2ccc(CO)cc2)N1C1CCCCC1`, the composite z-score was found to be 0.007 in assay [1]; 0.297 in [2]; 0.0545 in assay [3]; 1.06 in [4]; 1.56 in assay [5]; 1.22 in assay [6]. Besides, the composite z-score is 1.32 in assay [7], 0.892 in assay [9] and 0.011 in assay [10]. Further, the z-score in [8] was 0.287 (inactive).
In the case of `O=C(NCc1ccccc1)c1ccc(Br)cc1[N+](=O)[O-]`, the composite z-score in assay [1] was -0.375; in assay [2] it was 0.13; in assay [3], -0.138; in assay [4], 0.438; in assay [5] it was 0.596; in assay [6] it was 0.661. Further, the composite z-score in assay [7] is 0.341; in [9] it was 0.514; in [10], -0.114. Moreover, in [8], the z-score was -0.567 (inactive).
Turning to `CCCC=C(CCC)[C@@H](NS(=O)(=O)c1cccc(C(F)(F)F)c1)c1ccc(C(=O)OC)cc1`, the composite z-score in assay [1] was 2.23; in assay [2] it was 0.131; in assay [3], 0.731; in [4], -0.0446; in [5], 0.318; in assay [6], -0.0702. The composite z-score in [7] is 0.53; in [9], 2.13; in assay [10], 0.171. Moreover, the z-score in [8] was 2.49 (inactive).
